Laboratory results: PubChem BioAssay AID504720 (Sanford-Burnham Center for Chemical Genomics, 2011)
Screen size: about 350,000 compounds; about 1,100 (0.31%) were called active. This excerpt belongs to a sample that is enriched for actives. A number with no mark means an inactive call. Cut-off read from the data, not from the text of the source: active = activation above about 50%; inactive = the rest.

Molecular target: Endoribonuclease toxin MazF (Escherichia coli (strain K12)) (UniProt P0AE70)
Sequence (P0AE70 whole entry, looked up): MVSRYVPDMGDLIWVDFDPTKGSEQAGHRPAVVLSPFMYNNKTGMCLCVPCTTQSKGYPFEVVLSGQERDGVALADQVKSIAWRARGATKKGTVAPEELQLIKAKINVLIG
Assay: activators of E. coli MazEF toxin-antitoxin RNase, primary screen, biochemical, fluorescence, uHTS (AID 504720)
Conditions: FAM/BHQ RNA-DNA oligo cleavage fluorescence, 5 h, at 20 µM, hits give high values

Row | Compound | activation
1 | Cc1ccc(Sc2ccncc2S(N)(=O)=O)cc1 | 4.01%
2 | O=C(Nc1ncc2c(n1)-c1ccccc1OC2)c1ccc(Cl)cc1 | 3.08%
3 | Cc1cccc(N2C(=O)C3C(c4ccccc4)OC4(C(=O)c5ccccc5C4=O)C3C2=O)c1 (stereo not given) | 0.83%
4 | COc1ccc(C)cc1N(C)C(=O)c1coc(=O)c2ccccc12 | 4.28%
5 | COc1ccc(S(=O)(=O)N2CCOC23CCN(S(=O)(=O)c2ccc([N+](=O)[O-])cc2)CC3)cc1 | 5.08%
6 | CN(C)CCNC(=O)C(C(=O)c1ccccc1)n1ccccc1=O (stereo not given) | 5.66%
7 | Cc1scc(C(=O)NNC(=S)NCC(C)C)c1C | 5.32%
8 | O=C(c1ccc(Cl)nc1)N1CCN(S(=O)(=O)c2ccc3c(c2)OCCO3)CC1 | 2.83%
9 | COC(=O)Cc1csc(/N=C/c2c(O)n(-c3cccc(C(F)(F)F)c3)c(=O)c3ccccc23)n1 | -24.2%
10 | COCCn1c(SCC(=O)Nc2ccc(F)cc2F)nc2c(c1=O)SCC2 | 7.1%
11 | CCN1/C(=C/c2ccc3ccc(C)cc3[n+]2CC)Sc2ccccc21 | 72.6% (active)
12 | CCOCCN(C=O)c1cccc(OC)c1 | 4.02%
13 | CC(C)c1ccc(NC2CCCN(C(=O)c3ccncc3)C2)cc1 (stereo not given) | 5.6%
14 | O=C(COC(=O)c1ccc(F)cc1F)Nc1ncccn1 | -2.63%
15 | COCCn1c(=NC(=O)c2ccccc2[N+](=O)[O-])sc2cc(S(C)(=O)=O)ccc21 | 15.4%
16 | Cc1scc(C(=O)NNC(=S)NCc2ccccc2)c1C | 51.1% (active)
17 | COc1ccc(Cn2c(O)c(/C=C3/C=CC=N3)c(=O)[nH]c2=O)cc1 | 79.2% (active)
18 | O=C(Nc1ccc2oc(-c3ccc4ccccc4c3)nc2c1)c1cccs1 | 57.7% (active)
19 | CC(C)(C)N(Cc1ccccc1)C(=O)COC(=O)CCc1c[nH]c2ccccc12 | 5.36%
20 | CC(CCc1ccccc1)NCC(O)c1cccc([N+](=O)[O-])c1 (stereo not given) | 11.5%
21 | O=C(CN1C(=O)NC(Cc2ccccc2)(Cc2ccccc2)C1=O)NCC1CCCCC1 | 2.41%
22 | OCC[C@H]1C[C@H](O)[C@@H](O)[C@]2(CCc3ccccc3O2)O1 | 2.25%
23 | Cc1nnc2n1N=C(c1ccc3c(c1)NC(=O)CO3)CS2 | -1.68%

Row | Compound | activation
24 | O=C(Nc1ccc2oc(-c3ccccc3F)nc2c1)c1ccco1 | 1.3%
25 | CCCCN1C(=O)/C(=C/C=C2/C=Cc3ccccc3N2CC)SC1=S | 18.5%
26 | Cc1nc(Nc2ccc(S(=O)(=O)N3CCCC3)cc2)c2nnn(Cc3ccccc3)c2n1 | 12.1%
27 | CC(C)(C)[C@H]1C=C(C(=O)NCc2ccccc2)O[C@@H](OCc2ccc(CO)cc2)C1 | 3.75%
28 | O=C(O)C(c1ccccc1)N1C(=O)/C(=C\c2ccc(-c3cccc(Cl)c3)o2)SC1=S (stereo not given) | 199% (active)
29 | COc1ccc(NC(=O)CSc2nnc(-c3ccccc3F)n2C2CC2)cc1S(N)(=O)=O | 3.2%
30 | Cc1ccc(CN2C(=O)N/C(=C/c3cc(C)n(-c4ccccn4)c3C)C2=O)cc1 | -15.4%
31 | Cc1nc(SCC(=O)Nc2cc(C)on2)c2c3c(sc2n1)CCCC3 | 63.5% (active)
32 | CCCCCCCC(=O)NC(Nc1ccccc1OC)C(Cl)(Cl)Cl (stereo not given) | -13.4%
33 | Cc1noc(NS(=O)(=O)c2ccc(N3CC(O)=C(c4ccccc4)C3=N)cc2)c1C | -0.03%
34 | COC(=O)c1c(-c2ccsc2)oc2ccc(-c3cc(OC)c(OC)c(OC)c3)cc12 | 1.83%
35 | O=S(=O)(c1cnccc1N1CCN(/N=C/c2ccc(Br)cc2)CC1)N1CCCCC1 | -7.86%
36 | CSc1ccccc1C(=O)OCC(=O)N1CCN(C(C)=O)CC1 | 1.11%
37 | COc1cc(OC)c(C(=S)N2CCCC2)cc1OC | 9.16%
38 | CCCn1c(=O)c2c(C(F)(F)F)cc(-c3cccs3)nc2n(CCC)c1=O | 11.8%
39 | Cc1cccc(-n2c(O)c(C=Nc3ccccc3N)c(=O)[nH]c2=O)c1 | 10.4%
40 | O=C(NC(=S)Nc1cc(C(F)(F)F)ccc1N1CCOCC1)c1ccc(-c2cccc(Cl)c2)o1 | -2.26%
41 | COc1cc(Cl)c(C)cc1NC(=O)COC(=O)c1cc(SC)ccc1Cl | -5.68%
42 | COc1cc(S(=O)(=O)N2CCN(C(=O)C3CC3)CC2)ccc1NC(C)=O | 3.42%
43 | O=C(CN1CCN(c2ccc(O)cc2)CC1)Nc1ccc(-c2ccccc2)cc1 | 111% (active)
44 | CN(CCNC(=O)c1cc2c(-c3ccccc3F)nn(C)c2s1)C1CCCCC1 | 18.1%
45 | O=C1N[C@H](Cc2c[nH]c3ccccc23)COC(=O)[C@H](Cc2ccc(F)cc2)C/C=C\C[C@H]1CC(=O)N(CCO)Cc1ccccc1 | -14.8%
46 | CC(C)N(C(=O)COC(=O)c1ccccc1C(=O)N1CCN(c2ccc(F)cc2)CC1)C(C)C | 5.64%

Row | Compound | activation
47 | CC(C(=O)NC1CCS(=O)(=O)C1)N1C(=O)/C(=C/c2ccc(Cl)cc2)SC1=S (stereo not given) | 0.406%
48 | COc1ccc(CCn2c(O)c(C=NC3CC3)c(=O)[nH]c2=O)cc1OC | 0.91%
49 | O=C(NNC(=S)Nc1ccc(F)cc1)[C@H]1C[C@@H]1c1ccccc1 | 12.2%
50 | COc1cccc(/C=N/NC(=O)c2[nH]nc3c2CCc2ccccc2-3)c1O | 160% (active)
51 | CCN(CC)S(=O)(=O)c1cc([N+](=O)[O-])ccc1N=Nc1c(O)n(C)c2ccccc12 | 142% (active)
52 | Cc1ccn2c(=O)c(NC(=O)c3cccc4ccccc34)c(C)nc2c1 | 4.6%
53 | Cc1ccc(N=Cc2c(O)n(-c3nccs3)c(=O)c3ccccc23)c(C)c1 | 1250% (active)
54 | CN(CC(=O)Nc1ccc(F)c(F)c1F)C(=O)Cn1cnc2c1c(=O)n(C)c(=O)n2C | 3.59%
55 | CC(=O)c1sc(NC(=O)C2=NN(c3ccccc3)C(=O)CC2)nc1C | 0.238%
56 | CC(C)CCNC(=O)c1ccc2c(Cl)c3c(nc2c1)CCC3 | 0.61%
57 | CCN(CC)CCOc1ccc2c(c1)C(=NNC(=O)c1ccccn1)c1cc(OCCN(CC)CC)ccc1-2 | -0.85%
58 | O=C(COC(=O)c1cccc(Cl)c1)NC(=O)NCc1ccccc1 | -3.25%
59 | CCOc1ccc(N2C(=O)CN(c3cccc4ccccc34)C2=S)cc1 | 1.98%
60 | O=C(Cc1ccccc1)Nc1ccc(NC(=O)c2cccnc2)cc1 | -0.44%
61 | COCCNC(=S)N1CCN(C)CC1 | -2.39%
62 | CCOC(=O)CSc1nc(C)cc2c1C(=O)OC2 | 2.74%
63 | C=CCSc1nc(Cc2ccc(Cl)cc2)nc2ccccc12 | -10.7%
64 | Cc1ccccc1OCc1nnc(SCC(=O)N2c3ccccc3Sc3ccc(Cl)cc32)o1 | -5.1%
65 | COc1cccc2c1OCC(CN1CCN(C3CCCCC3)C(CCO)C1)=C2 (stereo not given) | 0.264%
66 | CCc1nc(Nc2ccc3nccnc3c2)c2oc3ccccc3c2n1 | 92.8% (active)
67 | CCSc1ccccc1C(=O)NCc1ccc(OC)cc1 | 2.86%
68 | COCCCNC(=O)c1c(F)c(F)c(F)c(F)c1F | 5.56%
69 | COc1ccc(/C=C/c2c(-c3cccc(C)c3)oc3ccc(-c4ccc5c(c4)OCO5)cc23)cc1 | -7.77%

Row | Compound | activation
70 | Cc1ccc(S(=O)(=O)N2CCN(C(=O)COC(=O)c3c(C)cc(C)cc3C)CC2)c(C)c1 | 2.63%
71 | Cc1ccc(C(=O)O)cc1N1C(=O)CCCC1=O | 4.24%
72 | CC(=O)c1ccc(NC(=O)c2ccc3c(Cl)c4c(nc3c2)CCCC4)cc1 | 61.1% (active)
73 | COc1ccc(N=Nc2c(-c3ccc(OC)cc3)[nH]oc2=O)cc1 | 61.5% (active)
74 | CC(C)NC(=O)C(=O)NCCCOC(C)C | 15.5%
75 | CCO/C=C1\C(=O)N(c2ccc(OCC)cc2)C(=O)c2ccccc21 | 5.56%
76 | CCCN=C1N(C)C[C@@H]2[C@@H]3C(=O)N(Cc4ccccc4)C(=O)[C@@H]3[C@](C)(C(=O)OC)N12 | 3.52%
77 | O=C(NNC(=S)NCc1ccccc1)c1ccc(OC(F)F)cc1 | -1.92%
78 | C/C(CC(=O)NCc1ccc(Cl)cc1)=N\NC(=O)COc1ccc(C)cc1Br | -5.14%
79 | CCCCn1c(N)c(N(CC(C)C)C(=O)c2ccc(-n3c(C)ccc3C)cc2)c(=O)[nH]c1=O | -0.38%
80 | C=CCn1c(-c2ccc(Cl)cc2)ccc(C#N)c1=O | 2.85%
81 | CC(C(=O)Nc1ccc(O)c(C(=O)O)c1)N1C(=O)/C(=C/c2cccs2)SC1=S (stereo not given) | 3.14%
82 | COc1cc(S(=O)(=O)N(Cc2cccs2)C2CC2)ccc1-n1cnnn1 | 7.76%
83 | Cc1cccc(N=Nc2c(O)[nH]c3ccc(F)cc23)c1 | 946% (active)
84 | O=c1cc(CN2CCN(c3cccc(Cl)c3)CC2)c2cc3c(cc2o1)CCCC3 | -4.83%
85 | O=c1c2ccccc2nc(/C=C/c2ccc(F)cc2)n1-c1ccccc1O | -12.9%
86 | CCn1c(O)c(N=NC(=O)c2cccc(S(=O)(=O)N3CCCCC3)c2)c2ccccc21 | -8.66%
87 | CC(C)c1nc(SCC(=O)Nc2cccc(C(=O)O)c2)c2c3c(sc2n1)CCCC3 | 3.75%
88 | O=C(NCC12CC3CC(C1)CC(CNC(=O)N1CCCC1)(C3)C2)N1CCCC1 | -3.78%
89 | Cc1nn2c3cc(N4CCOCC4)ccc3nc2c2ccccc12 | 31.7%
90 | CN(C)c1ccc(Nc2c3c4c(cccc4n(C)c2=O)C(=O)c2ccccc2-3)cc1 | 178% (active)
